Assay results published in PubChem BioAssay (NCATS).
Results filed as inconclusive are left out. Entries that show only a call come without a potency. Active and inactive are the calls of the source. Unless noted, calls follow the shape of the dose curve; as a rule, active = well fitted curve in the direction sought with a large enough effect; inconclusive = small, poorly fitted or top-dose-only effect, or another doubt; inactive = no such curve, though single readings can be large; an effect the other way counts as inactive or inconclusive. Peptide text beside a SMILES is read from it.

Key:
[1] = target: Cytochrome P450 3A4 (Homo sapiens) (UniProt P08684); assay: qHTS Assay for Inhibitors and Substrates of Cytochrome P450 3A4 (AID 884); also: nearly all actives have a fitted effect of over 50% in size; also: potency is read from the fitted curve at half-maximal effect
Chain of Cytochrome P450 3A4 (Homo sapiens) (P08684 whole entry, looked up): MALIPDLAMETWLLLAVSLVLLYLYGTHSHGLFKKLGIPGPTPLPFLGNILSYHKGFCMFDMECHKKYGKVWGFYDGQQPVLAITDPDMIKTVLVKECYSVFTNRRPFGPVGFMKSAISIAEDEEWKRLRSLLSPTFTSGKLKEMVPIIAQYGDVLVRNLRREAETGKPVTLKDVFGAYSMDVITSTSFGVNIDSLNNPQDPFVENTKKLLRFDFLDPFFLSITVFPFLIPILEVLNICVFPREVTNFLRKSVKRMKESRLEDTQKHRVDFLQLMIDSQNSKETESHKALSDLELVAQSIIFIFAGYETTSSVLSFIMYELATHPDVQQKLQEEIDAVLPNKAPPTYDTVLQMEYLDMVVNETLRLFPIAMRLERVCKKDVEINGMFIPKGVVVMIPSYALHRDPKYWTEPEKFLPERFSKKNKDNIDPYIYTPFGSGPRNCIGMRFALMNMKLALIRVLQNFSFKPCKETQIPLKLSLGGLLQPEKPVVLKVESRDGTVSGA
How it was run: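 Luminescent readout of luciferin produced by CYP3A4 (20 nM) dealkylation of Luciferin-PPXE, 25 uM (its KM). NADPH-driven reaction ran 60 min at RT after 10 min compound preincubation; data scaled to 57 uM ketoconazole as 100% inhibition.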

[2] = Confirmation and Secondary Assay for Modulators of Hemoglobin Beta Chain Splicing at IVS2 654 locus (AID 910);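 also: per-well total GFP intensity by laser scanning cytometry after 2-day treatment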
How it was run: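 HeLa cells stably carrying EGFP interrupted by mutant beta-globin IVS2-654 intron (CMV-driven) were treated with compound for 2 days at 37C; corrected splicing was scored as total peak GFP intensity per well (488 nm excitation, 500-520 nm emission).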

[3] = Confirmation and Secondary Assay for Modulators of Hemoglobin Beta Chain Splicing at IVS2 705 locus (AID 930);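 also: HeLa cells stably expressing the EGFP-705 splicing reporter; GFP fluorescence per well restored by corrected splicing of the IVS2-705 intron in EGFP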
How it was run: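 First, HeLa EGFP-705 cells are seeded at 500/well in Optimem with 2% FCS and left overnight. Next, compound or DMSO is added for 2 days. Finally wells are laser-scanned and total peak GFP intensity scored.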

[4] = qHTS Assay for Lipid Storage Modulators (AID 1519; calls by dose curve); conditions: Drosophila S3 cells, BODIPY lipid droplet/cell ratio, laser cytometry, cells loaded with oleic acid; for activity change, negative = inhibition: at 57.5 µM (top of the series)
How it was run: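 Cells seeded at 5,000 per well were treated with compounds over a concentration series and loaded with oleic acid (400 uM, as added). Lipid droplet fluorescence (488 nm excitation, 500-530 nm channel) was read by laser-scanning cytometry and normalized to 20 uM Triacsin C.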

[5] = target: Ubiquitin carboxyl-terminal hydrolase 1 (Homo sapiens) (UniProt O94782); assay: Inhibitors of USP1/UAF1: Pilot qHTS (AID 504865);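 also: rhodamine fluorescence freed from ubiquitin-rhodamine substrate followed over time; top concentration of the series differs between compounds; nearly all actives have a fitted effect of over 35% in size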
Chain of Ubiquitin carboxyl-terminal hydrolase 1 (Homo sapiens) (O94782 whole entry, looked up): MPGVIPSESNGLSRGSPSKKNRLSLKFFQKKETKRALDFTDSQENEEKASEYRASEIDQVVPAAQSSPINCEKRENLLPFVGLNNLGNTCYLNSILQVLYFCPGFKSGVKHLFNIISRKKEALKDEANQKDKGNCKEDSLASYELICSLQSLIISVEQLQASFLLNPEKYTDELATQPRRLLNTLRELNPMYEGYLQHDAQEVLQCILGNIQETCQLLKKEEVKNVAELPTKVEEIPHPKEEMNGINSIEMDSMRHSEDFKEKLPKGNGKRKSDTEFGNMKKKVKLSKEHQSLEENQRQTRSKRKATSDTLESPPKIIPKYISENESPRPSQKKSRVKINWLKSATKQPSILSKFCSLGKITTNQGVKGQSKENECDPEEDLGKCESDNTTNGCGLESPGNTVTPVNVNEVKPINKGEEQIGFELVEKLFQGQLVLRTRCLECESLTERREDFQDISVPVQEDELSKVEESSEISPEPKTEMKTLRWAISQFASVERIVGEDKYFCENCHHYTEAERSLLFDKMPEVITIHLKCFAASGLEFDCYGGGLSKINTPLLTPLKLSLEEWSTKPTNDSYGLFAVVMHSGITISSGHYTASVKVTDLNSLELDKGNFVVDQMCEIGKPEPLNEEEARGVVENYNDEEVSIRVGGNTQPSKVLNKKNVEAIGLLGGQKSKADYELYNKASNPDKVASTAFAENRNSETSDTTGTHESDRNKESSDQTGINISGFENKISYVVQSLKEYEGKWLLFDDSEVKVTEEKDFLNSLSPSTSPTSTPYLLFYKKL
How it was run: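 Enzyme-free wells gave the negative control, while test wells held 1nM USP1/UAF1 preincubated with compound for 15 min at room temperature. Ub-Rho at 150nM final started the reaction, and fluorescence at 480/540 nm was recorded kinetically.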

[6] = measured here: cell count channel max response
[7] = measured here: lipid channel max response

SMILES	Potency [1]	Potency [2]	Potency [3]	activity change, negative = inhibition [4]	max response [4, 6] [%]	max response [4, 7] [%]	Potency [5]
CC(C)CCCC(C)C1CCC2C3CC(=O)[C@H]4CC(O)CC[C@]4(C)C3CC[C@@]12C (stereo not given in full)	inactive	inactive	inactive	-8.35% (inactive)	-5.43	-14	inactive
NCC1CCCCC1CC(=O)O (stereo not given)	inactive	inactive	inactive	5.88% (inactive)	16.7	26.7	inactive
C=C(C)C1CC[C@]2(CO)CC[C@@]3(C)[C@H](CCC4[C@@]5(C)CCC(O)C(C)(C)C5CC[C@@]43C)C12 (stereo not given in full)	inactive	inactive	inactive	-2.93% (inactive)	-9.58	-12.7	inactive
CC(C)C(N)C(=O)NC(Cc1c[nH]c2ccccc12)C(=O)O (stereo not given)	inactive	inactive	inactive	7.82% (inactive)	15.4	28.4	inactive
OCC1O[C@@H](OC2C(O)C(CO)O[C@@]2(CO)O[C@@H]2OC(CO)C(O)C(O)C2O)C(O)C(O)C1O (stereo not given in full)	inactive	inactive	inactive	4.82% (inactive)	0.0409	4.57	inactive
COC(=O)C1=CO[C@@H](O[C@H]2OC(CO)C(O)C(O)C2O)C2C1CC(O)C2C (stereo not given in full)	inactive	inactive	inactive	6.73% (inactive)	11.3	19.4	inactive
CC(C)(O)C1CC[C@@]2(C)C3CCC4[C@@]5(C)CCCC(C)(C)C5C(O)C[C@]4(C)[C@]3(C)CC[C@@H]12 (stereo not given in full)	inactive	inactive	inactive	5.94% (inactive)	19.9	27.3	inactive
COc1cc2c(cc1OC)C1(O)C(=O)c3ccc(O)c(C(=O)O)c3OC1CO2 (stereo not given)	inactive	inactive	inactive	8.88% (inactive)	8.21	21.1	inactive
CC1(C)CC2C1CC[C@]1(C)CCC3C(C(=O)O)CC(=O)O[C@]32C1 (stereo not given in full)	inactive	inactive	inactive	3.56% (inactive)	4.93	10.6	inactive
CC(=O)O[C@]1(C)CC[C@]23CC1C(C)(C)C2CC[C@@H]3C (stereo not given in full)	inactive	inactive	inactive	3.63% (inactive)	7.64	13.6	inactive
CC1CC[C@]2(CO)CC[C@]3(C)C(=CCC4[C@@]5(C)CCC(O)C(C)(C)C5CC[C@@]43C)C2C1C (stereo not given in full)	inactive	inactive	inactive	6.23% (inactive)	4.46	20	inactive
COc1ccc(-c2cc(=O)c3c(O)c(OC)c(OC)c(OC)c3o2)cc1	inactive	inactive	inactive	5.49% (inactive)	14.3	20.3	inactive
C/C=C1\C2C=C(C)C[C@@]1(N)c1ccc(=O)[nH]c1C2	inactive	inactive	inactive	13.7% (inactive)	9.87	26.4	inactive
CC(=O)OC1CCC2(O)CC1(C)CCC1C2CC1(C)C (stereo not given)	inactive	inactive	inactive	0.291% (inactive)	16.4	18.1	inactive
CC1CCC(C(C)C)[C@H](O)C1 (stereo not given in full)	inactive	inactive	inactive	8.01% (inactive)	-2.41	-1.46	inactive
O=C(O)C1(O)CC(O)C(O)C(O)C1 (stereo not given)	inactive	inactive	inactive	2.66% (inactive)	9.62	14.4	inactive
CNC1C(O)C(O)C(CO)O[C@H]1OC1C(O[C@@H]2C(O)C(O)[C@@H](N=C(N)N)C(O)C2N=C(N)N)OC(C)[C@]1(O)C=O (stereo not given in full)	inactive	inactive	inactive	11.1% (inactive)	10.8	24.1	inactive
CC(=O)NC(CC(=O)O)C(=O)NC(CCC(=O)O)C(=O)O (stereo not drawn) (Ac-Asp-Glu-OH; configuration not given here)	inactive	inactive	inactive	4.52% (inactive)	12.9	18.5	inactive
CC1CC[C@@]2(OC1)OC1CC3C4CC[C@@H]5CC(O)CC[C@@]5(C)C4CC[C@]3(C)C1C2C (stereo not given in full)	inactive	inactive	inactive	4.69% (inactive)	11.7	17.1	inactive
[N-]=[N+]=NCC1OC(n2cnc3c(=O)[nH]c(N)nc32)C(O)C1O (stereo not given)	inactive	inactive	inactive	4.07% (inactive)	12.7	19.1	inactive
CC1(C)C2CC[C@@]1(C)C(=O)C2	inactive	inactive	inactive	3.53% (inactive)	13.5	19.8	inactive
COc1cc2c(cc1O)C(Cc1ccc(O)cc1)[N+](C)(C)CC2 (stereo not given)	inactive	inactive	inactive	12.6% (inactive)	6.75	22.8	inactive
COC(=O)C(C)c1ccc(C(=O)c2cccs2)cc1 (stereo not given)	inactive	inactive	inactive	9.81% (inactive)	-1.55	12.4	inactive
COc1ccc2c(C)cc(=O)oc2c1	inactive	inactive	inactive	8.28% (inactive)	31.7	42.1	inactive
CCOC(=O)CCCCCCCCCCCCC1C=CCC1 (stereo not given)	inactive	inactive	inactive	1.66% (inactive)	9.42	10.7	inactive

SMILES	Potency [1]	Potency [2]	Potency [3]	activity change, negative = inhibition [4]	max response [4, 6] [%]	max response [4, 7] [%]	Potency [5]
CC(=O)OC1CCC2(C)C3CC(=O)C4(C)C(CC5OC6(CCC(C)CO6)C(C)C54)C3CC[C@H]2C1 (stereo not given in full)	inactive	inactive	inactive	5.04% (inactive)	11.2	17.7	inactive
CC1O[C@@H](O[C@H]2C(Oc3cc(O)c4c(c3)OC(c3ccc(O)cc3)CC4=O)OC(CO)C(O)C2O)C(O)C(O)C1O (stereo not given in full)	inactive	inactive	inactive	6.1% (inactive)	13	21.6	inactive
NC(N)=NCCCC(NC(=O)C(N)Cc1ccc(O)cc1)C(=O)O (stereo not given)	inactive	inactive	inactive	5.19% (inactive)	20.9	29	inactive
CC1CC[C@@]2(OC1)OC1CC3C4CC=C5CC(O)CC[C@@]5(C)C4CC[C@]3(C)C1C2C (stereo not given in full)	inactive	inactive	inactive	5.92% (inactive)	10.1	19	inactive
CC1CCC(C(C)C)[C@H](OC(=O)c2ccccc2)C1 (stereo not given in full)	inactive	inactive	inactive	5.46% (inactive)	10.9	15.1	inactive
CC1=C2C(O)C(=O)OC3CC4C(C)(C)C(=O)C=C[C@]4(C)C(CC1)[C@@]23C (stereo not given in full)	inactive	inactive	inactive	3.51% (inactive)	17.8	24.5	inactive
Nc1ncnc2c1ncn2C1OC(COP(=O)(O)O)C(O)C1O (stereo not given)	inactive	inactive	inactive	5.46% (inactive)	29.6	41.9	inactive
CC(C)CCCC(C)C1CCC2C3CC[C@H]4CC(=O)CC[C@@]4(C)C3CC[C@@]12C (stereo not given in full)	inactive	inactive	inactive	1.96% (inactive)	8.57	10.7	inactive
COc1c(O)cc2c(c1O)C1OC(CO)C(O)[C@H](O)[C@H]1OC2=O (stereo not given in full)	inactive	inactive	inactive	6.03% (inactive)	7.39	14.2	inactive
Nc1nc2c([nH]c(=S)n2C2OC(CO)C(O)C2O)c(=O)[nH]1 (stereo not given)	inactive	inactive	inactive	2.15% (inactive)	0.955	15.7	inactive
Cc1cc(=O)c2c(O)cc(O)c(C)c2o1	25.1 µM (active)		inactive	14% (inactive)	5.24	21.1	inactive
CC(=O)OCC(=O)[C@@]1(O)CCC2C3CCC4=CC(=O)CC[C@]4(C)C3C(O)C[C@]21C (stereo not given in full)	inactive	inactive	inactive	7.11% (inactive)	10.3	18.3	inactive
CS(=O)(=O)c1ccc(C(O)C(CO)NC(=O)C(Cl)Cl)cc1 (stereo not given)	inactive	inactive	inactive	6.29% (inactive)	3.52	13.6	inactive
CC(=O)Oc1ccc2c(c1OC(C)=O)OCC1(O)Cc3c(cc(OC(C)=O)c(OC(C)=O)c3OC(C)=O)C21 (stereo not given)	inactive	inactive	inactive	0.943% (inactive)	9.82	11.3	inactive
Nc1nc2[nH]c(=O)c(=O)[nH]c2c(=O)[nH]1	inactive	inactive	inactive	4.12% (inactive)	1.82	6.32	inactive
CS(=O)(=O)CCCCN=C=S	inactive	inactive	inactive	-15.3% (inactive)	-1.15	-18	inactive
CC1O[C@@H](Oc2c(-c3ccc(O)c(O)c3)oc3cc(O)cc(O)c3c2=O)C(O)C(O)C1O (stereo not given in full)	inactive		inactive	10.2% (inactive)	19.3	40.6	inactive
CC1CCC2(C(=O)O)CCC3(C)C(=CCC4C3(C)CCC3[C@@]4(C)CC(O)C(O)[C@@]3(C)CO)C2C1C (stereo not given in full)	inactive	inactive	inactive	3.5% (inactive)	22.9	33.5	inactive
CC(=O)NC(CCC(=O)O)C(=O)O (stereo not given)	inactive		inactive	11.4% (inactive)	14.5	27.6	inactive
O=c1[nH]c(=O)n(C2CC(O)C(CO)O2)cc1C(F)(F)F (stereo not given)	inactive	inactive	inactive	3.87% (inactive)	-2.79	3.03	inactive
CC1CCC2(OC1)OC1CC3C4CCC5CC(O)CCC5(C)C4=CCC3(C)C1C2C (stereo not given)	inactive	inactive	inactive	-0.725% (inactive)	2.89	3.25	inactive
COc1cc2c3cc1Oc1cc(ccc1O)CC1c4c(cc(OC)c(O)c4Oc4ccc(cc4)CC3N(C)CC2)CC[N+]1(C)C (stereo not given)	inactive	inactive	inactive	4.12% (inactive)	-2.85	6.31	inactive
CC(=O)OCC(=O)[C@]1(O)C(OC(C)=O)CC2C3CCC4=CC(=O)C=C[C@@]4(C)[C@]3(F)C(O)C[C@]21C (stereo not given in full)	inactive	inactive	inactive	2.18% (inactive)	7.55	12.5	inactive
CON	inactive		inactive	4.31% (inactive)	12.5	21.6	inactive
O=C(O)c1ccc2c(c1)OCO2	inactive		inactive	6.55% (inactive)	14.4	22.7	inactive
